# Among all 3,400 compounds or so, about 840 (25%) were called active. Inconclusive results (about 11%) are left out.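 The calls were made as follows: active = fitted half-maximal concentration of signal decrease at or below twice the sample's top tested concentration; inconclusive = flat curve between -70 and -30 percent, or poor fit; inactive = flat within 30 percent, signal rise, or potency above limit.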 A selection follows. Potency and affinity values are given separately.
# Test: inhibitors of Toxoplasma growth in IFN-γ-primed HeLa – cell-based, ME49Luc, luciferase, 72 h, dose response (AID 1259418)
# Details: T. gondii ME49Luc in IFN-y HeLa, active compounds read low, -100% = high-dose IFN-γ control wells; at 19.5 µM unless noted
row,SMILES,max activity
1,Cc1ccc(-c2coc(-c3ccc(NC(=O)NCCc4ccccc4)cc3)n2)cc1,19.3% [at 2.6 µM] (inactive)
2,Clc1ccc(-c2nc(NC3CCCCCC3)c3ccccc3n2)cc1,14.3% [at 10 µM] (inactive)
3,COc1ccc(-c2nc(Nc3cc(OC)cc(OC)c3)c3ccccc3n2)cc1,19% [at 5 µM] (inactive)
4,COc1ccc(-c2nc(NC3CCCCCC3)c3ccccc3n2)cc1,19.2% [at 0.16 µM] (inactive)
5,COc1ccc(-c2nc(NC3CCCCC3)c3ccccc3n2)cc1,-27.2% [at 5 µM] (inactive)
6,COc1ccc(-c2nc(Nc3ccccc3F)c3ccccc3n2)cc1,11.7% (inactive)
7,Clc1ccc(-c2nc(NC3CCCCC3)c3ccccc3n2)cc1,16.4% (inactive)
8,COc1ccc(-c2nc(Nc3ccc(Cl)cc3C)c3ccccc3n2)cc1,-19.8% [at 10 µM] (inactive)
9,Cc1cnc(N2CC[C@H]3CN(CC(=O)N(C)C)S(=O)(=O)[C@@H]3CC2)nc1,21.5% (inactive)
10,O=C(CCc1ccc2nc(-c3ccccc3)[nH]c2c1)N1CCC(N2CCCCC2)CC1,57.7% (inactive)
11,c1ccc(-n2ncc3c(NC4CCCCCCCCCCC4)ncnc32)cc1,53.5% [at 10 µM] (inactive)
12,Cc1nc(-c2ccc(F)cc2)sc1-c1ccc(SCCN2CCCCC2)nn1,10.2% [at 0.16 µM] (inactive)
13,Cc1ccc(Cn2c(=O)c3nn(C)cc3n3c(=O)n(Cc4nc(-c5cccc(C)c5)oc4C)nc23)cc1,8.72% [at 10 µM] (inactive)
14,COc1ccc(-c2nc(N3CCN(c4cc(C)ccc4C)CC3)c3ccccc3n2)cc1,11.7% [at 0.68 µM] (inactive)
15,O=C(CCC1N=C2c3ccccc3N=C(SCc3ccccc3F)N2C1=O)NC1CCCCC1 (configuration not stated),96.1% (inactive)
16,O=C(CC1N=C2c3ccccc3N=C(SCc3cccc(Cl)c3)N2C1=O)NC1CCCCC1 (configuration not stated),-15.8% [at 0.16 µM] (inactive)
17,O=C(CC1N=C2c3ccccc3N=C(SCc3ccccc3Cl)N2C1=O)NC1CCCCC1 (configuration not stated),14% (inactive)
18,Cc1ccc(CSC2=Nc3ccccc3C3=NC(CC(=O)NC4CCCCC4)C(=O)N23)cc1 (configuration not stated),39.6% (inactive)
19,Cc1cccc(C(=O)N2CCC3(CC2)Nc2ccc(Cl)cc2-n2cccc23)c1,5.23% (inactive)
20,COc1ccc(OC)c(NC(=O)Nc2ccc(-c3nc(-c4ccccc4)co3)cc2)c1,13.4% [at 0.68 µM] (inactive)
21,COc1ccc(-c2nc(Nc3cccc(C(F)(F)F)c3)c3ccccc3n2)cc1,-7.84% [at 5 µM] (inactive)
22,N#C[C@@H]1[C@@H](c2ccc(-c3cccnc3)cc2)[C@H](CO)N1C(=O)Nc1ccc(F)cc1,48.3% [at 10 µM] (inactive)
23,CCOc1cccc(-c2noc(-c3nnn(Cc4nc(-c5ccc(C)cc5)oc4C)c3C)n2)c1,-11.7% [at 0.68 µM] (inactive)
24,CN1C(=O)CCc2cc(NC(=O)c3cnccn3)ccc21,158% [at 10 µM] (inactive)
25,COc1ccc(-c2nc(Nc3cc(Cl)ccc3OC)c3ccccc3n2)cc1,12.5% [at 0.68 µM] (inactive)
26,Cc1ccc2c(c1)cc(S(=O)(=O)c1ccccc1)c(=O)n2CC(=O)NCC1CCCO1 (configuration not stated),-10.7% [at 10 µM] (inactive)

row,SMILES,max activity
1,CCOc1ccccc1NC(=O)N1CCN(Cc2nc(-c3ccc(C)cc3)oc2C)CC1,-15.8% (inactive)
2,COc1ccc(OC)c(CNc2nc(-c3ccc(Cl)cc3)nc3ccccc23)c1,14.3% (inactive)
3,N#C[C@@H]1[C@@H](c2ccc(-c3cccc(F)c3)cc2)[C@H](CO)N1C(=O)NC1CCCC1,20.3% [at 10 µM] (inactive)
4,N#C[C@H]1[C@@H](c2ccc(-c3cccc(F)c3)cc2)[C@@H](CO)N1C(=O)NC1CCCC1,14.8% [at 2.6 µM] (inactive)
5,Cc1nc(-c2ccc(F)cc2)sc1-c1ccc(SCc2ccccc2)nn1,20.5% [at 10 µM] (inactive)
6,COc1ccc(-c2nc(N3CCN(c4cc(Cl)ccc4C)CC3)c3ccccc3n2)cc1,23.2% [at 1.35 µM] (inactive)
7,Cc1ccccc1-c1nc(CN2CCN(C(=O)NC3CCCCC3)CC2)c(C)o1,-12% [at 0.35 µM] (inactive)
8,Cc1cccc(-c2nc(Cn3nnc(-c4nc(-c5ccc(C(F)(F)F)cc5)no4)c3C)c(C)o2)c1,-7.24% [at 0.16 µM] (inactive)
9,Cc1ccc(C)c(N2CCN(c3nc(-c4ccc(Cl)cc4)nc4ccccc34)CC2)c1,16.9% (inactive)
10,CC(C)Cc1ccc(S(=O)(=O)N2CCC3(CC2)NCCN=C3NCc2ccc3c(c2)OCO3)cc1,12.4% [at 10 µM] (inactive)
11,Cc1ccc(S(=O)(=O)N2CCC3(CC2)NCCN=C3NCc2ccc3c(c2)OCO3)c(C)c1,-18.3% (inactive)
12,O=S(=O)(c1ccc2c(c1)CCCC2)N1CCC2(CC1)NCCN=C2NCc1ccc2c(c1)OCO2,10.2% (inactive)
13,COc1ccccc1NC(=O)COc1nc(C)nc2ccccc12,14.7% (inactive)
14,COc1ccc(S(=O)(=O)N2CCC[C@@H]2C(=O)NCCc2csc(C)n2)cc1OC,10.7% [at 10 µM] (inactive)
15,O=C(Cc1ccccc1)N1CCC2(CC1)CC(N1CCCC1)CO2 (configuration not stated),17.6% [at 2.6 µM] (inactive)
16,CC(C)CCNC(=O)Cn1c(=O)c(S(=O)(=O)c2ccccc2)cc2ccccc21,-14% [at 0.16 µM] (inactive)
17,CCN1C(=O)CCc2cc(NC(=O)Cc3ccc(OC)cc3)ccc21,7.03% [at 2.6 µM] (inactive)
18,CN1C(=O)CCc2cc(NC(=O)C3CC3)ccc21,-5.59% [at 0.16 µM] (inactive)
19,CN1C(=O)CCc2cc(NC(=O)Cc3c(F)cccc3Cl)ccc21,-7.19% [at 5 µM] (inactive)
20,CN1C(=O)CCc2cc(NC(=O)c3cccc(C(F)(F)F)c3)ccc21,6.55% [at 0.68 µM] (inactive)
21,CCN1C(=O)CCc2cc(NC(=O)Cc3ccc(Cl)cc3)ccc21,8.3% [at 2.6 µM] (inactive)
22,COc1ccc(CC(=O)Nc2ccc3c(c2)CCC(=O)N3C)cc1Cl,7.75% [at 10 µM] (inactive)
23,COCC(=O)Nc1ccc2c(c1)CCC(=O)N2C,6.56% [at 0.16 µM] (inactive)
24,COc1cccc(CCC(=O)Nc2ccc3c(c2)CCC(=O)N3C)c1,3.19% (inactive)
25,COc1cc(OC)c(NC(=O)Nc2ccc(-c3nc(-c4ccccc4)co3)cc2)cc1Cl,24.2% (inactive)
26,CCOC(=O)CSc1nc(NCCc2ccc(OC)c(OC)c2)c2ccccc2n1,24.2% [at 0.68 µM] (inactive)

row,SMILES,max activity
1,Cc1ccc(-c2nc(CN3CCN(C(=O)Nc4ccccc4C(F)(F)F)CC3)c(C)o2)cc1,15.9% [at 0.16 µM] (inactive)
2,O=C(Nc1ccc(-c2nc(-c3ccccc3)co2)cc1)c1ccc2c(c1)OCO2,22.1% [at 0.35 µM] (inactive)
3,COc1ccc(OC)c(NC(=O)Nc2ccc(-c3nc(-c4ccc(C)cc4C)co3)cc2)c1,12.1% [at 0.35 µM] (inactive)
4,COc1cccc(-c2nc3c(s2)CN(C(=O)Nc2ccc(Br)cc2)CC3)c1,6.77% (inactive)
5,Cc1ccc(-c2nc(Cn3nnc(-c4nc(-c5ccc(OCC(C)C)cc5)no4)c3C)c(C)o2)cc1,21.2% [at 0.16 µM] (inactive)
6,CCOC(=O)C1CCN(S(=O)(=O)c2cc(-c3nc(C(C)(C)C)cs3)cs2)CC1,7.71% [at 0.68 µM] (inactive)
7,CN1C(=O)CCc2cc(NC(=O)c3ccsc3)ccc21,74.1% [at 10 µM] (inactive)
8,CN1C(=O)CCc2cc(NC(=O)c3ccncc3)ccc21,-16.2% [at 2.6 µM] (inactive)
9,Cc1ccc(-c2coc(-c3ccc(NC(=O)c4ccc(Br)o4)cc3)n2)cc1,38% [at 2.6 µM] (inactive)
10,O=C(Nc1ccc(-c2nc(-c3ccccc3)co2)cc1)Nc1cccc(F)c1,13.5% (inactive)
11,Cc1nc(-c2ccc(F)cc2)sc1-c1ccc(SCCN2CCCCCC2)nn1,9.96% (inactive)
12,COc1ccc(CC(=O)Nc2ccc(-c3nc(-c4ccc(C)cc4)co3)cc2)cc1,16.4% [at 0.35 µM] (inactive)
13,COc1ccc(-c2ccc(OCCNC(=O)c3sc(-c4ccccc4)nc3C)nn2)cc1,13.2% [at 0.16 µM] (inactive)
14,O[C@H](CNC[C@@H](O)[C@H]1CCc2cc(F)ccc2O1)[C@@H]1CCc2cc(F)ccc2O1,-7.92% [at 0.3 µM] (inactive)
15,CNc1ncc(CN(C)C(=O)c2csc(C)n2)cn1,20.8% (inactive)
16,Cc1ccc2c(c1)cc(S(=O)(=O)c1ccccc1)c(=O)n2CC(=O)NCc1ccccc1Cl,7.82% [at 0.68 µM] (inactive)
17,O=C(NCCc1csc(-c2ccccc2)n1)[C@H]1CSCN1C(=O)Cc1cccs1,12.6% (inactive)
18,Cc1ccc(C)c(-c2coc(-c3ccc(NC(=O)c4ccccc4)cc3)n2)c1,11.8% [at 2.6 µM] (inactive)
19,COc1ccc(C)cc1NC(=O)Nc1ccc(-c2nc(-c3ccc(C)cc3C)co2)cc1,20.4% (inactive)
20,COc1cc(C(=O)Nc2ccc(-c3nc(-c4ccc(C)cc4C)co3)cc2)cc(OC)c1OC,27.4% [at 5 µM] (inactive)
21,O=C(Nc1ccc(-c2nc(-c3ccccc3)co2)cc1)Nc1cc(F)ccc1F,10.9% [at 2.6 µM] (inactive)
22,COc1ccc(C(=O)Nc2ccc(-c3nc(-c4cc(C)ccc4C)co3)cc2)cc1OC,9.52% [at 0.35 µM] (inactive)
23,Cc1ccc(-c2coc(-c3ccc(NC(=O)Nc4ccc(F)cc4F)cc3)n2)cc1,92.1% (inactive)
24,COc1ccc(C(=O)Nc2ccc(-c3nc(-c4ccc(C)cc4C)co3)cc2)cc1OC,45% (inactive)
25,COc1ccccc1NC(=O)Nc1ccc(-c2nc(-c3cc(C)ccc3C)co2)cc1,9.93% [at 0.16 µM] (inactive)

# From PubChem BioAssay AID1259418 (Broad Institute, 2018)
